Screening results from PubChem.
In the library only some 19% were active in any assay of this set; here they are far more common.
VP16 counter = VP16 counterscreen qHTS for inhibitors of ROR gamma transcriptional activity | Drosophila S2 Gal4-VP16 UAS-luciferase, luminescence, 20 h | Potency, µM (top dose mostly 53.6 µM), inactives show at the top dose activity, negative = inhibition, usual class: inhibitors | 3.5% of 310,000 active | AID 2546, 2010;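 further: Gal4-VP16 expression switched on by copper sulfate through the metallothionein promoter; nearly all actives have a fitted effect of over 50% in size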
RORg inh = qHTS for inhibitors of ROR gamma transcriptional activity; 5.4% of 310,000 active; Potency, µM (doses to about 53.6 µM), for inactives: top-dose activity change, negative = inhibition, actives largely listed as inhibitors; Nuclear receptor ROR-gamma (Mus musculus), P51450; Drosophila S2 Gal4-RORgamma UAS-luciferase reporter, 20 h; AID 2551, 2010; further: nearly all actives have a fitted effect of over 60% in size
Target sequence (P51450 whole entry, looked up, the tested form may be a part): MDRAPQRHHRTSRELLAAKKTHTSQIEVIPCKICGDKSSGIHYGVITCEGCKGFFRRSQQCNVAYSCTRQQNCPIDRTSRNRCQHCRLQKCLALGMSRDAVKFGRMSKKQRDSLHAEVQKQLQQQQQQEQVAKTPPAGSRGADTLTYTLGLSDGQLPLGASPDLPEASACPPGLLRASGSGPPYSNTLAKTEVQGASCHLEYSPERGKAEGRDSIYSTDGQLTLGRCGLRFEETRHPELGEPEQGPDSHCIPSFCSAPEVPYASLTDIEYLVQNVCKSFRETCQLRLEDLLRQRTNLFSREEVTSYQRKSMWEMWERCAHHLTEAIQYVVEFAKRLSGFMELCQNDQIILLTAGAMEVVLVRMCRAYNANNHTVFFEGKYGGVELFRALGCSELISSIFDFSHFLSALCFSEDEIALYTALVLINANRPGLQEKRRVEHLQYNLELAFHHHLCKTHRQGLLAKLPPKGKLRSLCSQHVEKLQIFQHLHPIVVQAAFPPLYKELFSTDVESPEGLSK
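A Gal4/UAS one-hybrid system in insect cells: metallothionein-promoter Gal4–ROR gamma fusion plus Photinus luciferase reporter. Copper sulfate 700 uM final, 20 hr ambient incubation, luminescent detection after 10 min with reagent.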
TDP1 block = qHTS Assay for Inhibitors of Tyrosyl-DNA Phosphodiesterase (TDP1). Potency, µM (top dose mostly 130 µM), without a hit: at the highest dose activity change, negative = inhibition, actives largely listed as inhibitors. recombinant TDP1, AlphaScreen DNA substrate cleavage. Tyrosyl-DNA phosphodiesterase 1 (Homo sapiens), Q9NUW8. 0.28% of 350,000 active; further: nearly all actives have a fitted effect of over 40% in size
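Here, a 5' biotin and 3' phosphotyrosine-FITC DNA oligonucleotide reports Tdp1 activity: intact substrate bridges AlphaScreen beads, while cleavage leaves a 3' phosphate and drops signal. All incubations at room temperature.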
DT40 TDP1 CPT = qHTS for Inhibitors of human tyrosyl-DNA phosphodiesterase 1 (TDP1): qHTS in cells in presence of CPT | AID 686979, 2013 | Potency, µM (series often up to 46.2 µM), for inactives: at the highest dose activity change, negative = growth inhibition, actives largely listed as inhibitors | 12% of 420,000 active | chicken DT40 Tdp1-/-;hTDP1 cells + 20 nM CPT, ATP luminescence, 48 h; further: nearly all actives have a fitted effect of over 55% in size
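Chicken DT40 Tdp1-/- cells stably complemented with human TDP1 were seeded at 400 cells/well in medium containing 20 nM camptothecin, exposed to pin-transferred compounds, and grown at 37 °C for at least 48 hr. Viability was read as ATP luminescence.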
TDP1 cell noCPT = qHTS for Inhibitors of human tyrosyl-DNA phosphodiesterase 1 (TDP1): qHTS in cells in absence of CPT | DT40 Tdp1-/- hTDP1 cells, no CPT, ATP luminescence, 48 h | Potency, µM (doses to about 46.2 µM), for the others: at the highest dose activity change, negative = growth inhibition, hits mostly inhibitors | 15% of 420,000 active | AID 686978, 2013; further: nearly all actives have a fitted effect of over 55% in size
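No-CPT arm: Tdp1-/-;hTDP1 DT40 cells (400/well) plus compounds, incubated ≥48 hr at 37 °C. Readout CellTiter-Glo luminescence.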
The depositor's hits bear a star; [ ] = another dose, or the depositor's remark. The call rests on the fitted dose curve; in most records, active means well fitted curve in the direction sought with a large enough effect; inconclusive means small, poorly fitted or top-dose-only effect, or another doubt; inactive means no such curve, though single readings can be large; an effect the other way counts as inactive or inconclusive. On the % scale 0 is the no-effect control and ±100 the full control effect; potency means the concentration at half of the fitted maximal effect.

What do the screens show for `COc1cccc(C(C)NC(=O)C2CCCO2)c1` (stereo not given)?
VP16 counter: -4.4%; RORg inh: -2.4%; DT40 TDP1 CPT: -2.8%; TDP1 cell noCPT: -2.2%

Results for CCc1nc2c(OCC=C(C)C)cccn2c1N(C)C(=O)c1ccc(OC)cc1 ?
DT40 TDP1 CPT: 23.1µM*; TDP1 cell noCPT: 13µM*

How did CC(=O)c1c(C)[nH]c(C(=O)OCc2nnc(-c3ccccc3)o2)c1C do in these assays?
VP16 counter: 1.5%; RORg inh: 17.5%; TDP1 block: 2.3%; DT40 TDP1 CPT: inconclusive; TDP1 cell noCPT: 13µM*

What do the screens show for `CCOc1ccc(/C=N/NC(=O)C(OC)c2ccccc2)cc1` (stereo not given)?
VP16 counter: 6.0%; RORg inh: 25.2%; TDP1 block: 3.8%; DT40 TDP1 CPT: -0.6%; TDP1 cell noCPT: -10.7%

How did COc1ccc(CN(C)C(=O)c2cccc(S(=O)(=O)N3CCN(c4ccccc4)CC3)c2)c(OC)c1OC do in these assays?
DT40 TDP1 CPT: 11.6µM*; TDP1 cell noCPT: 13µM*

Results for COC(=O)CSc1nnc(CNC(=O)Cc2ccccc2)n1-c1ccccc1OC ?
VP16 counter: -4.1%; RORg inh: 9.5%; TDP1 block: 2.0%; DT40 TDP1 CPT: -5.4%; TDP1 cell noCPT: -14.8%

How did COc1ccccc1-c1cc(NC=O)c2ncc(-c3ccc(F)cc3)n2c1 do in these assays?
DT40 TDP1 CPT: 13µM*; TDP1 cell noCPT: 18.4µM*

How did CC(C)(C)c1ccc(C(=O)c2c[nH]c(C(=O)NCc3ccco3)c2)cc1 do in these assays?
VP16 counter: 12.6µM*; RORg inh: inconclusive; TDP1 block: 2.0%; DT40 TDP1 CPT: -29.9%; TDP1 cell noCPT: inconclusive

How did CC(C)Cc1ccc(S(=O)(=O)Nc2cccnc2)cc1 do in these assays?
VP16 counter: inconclusive; RORg inh: 96.4%; DT40 TDP1 CPT: inconclusive; TDP1 cell noCPT: inconclusive

What do the screens show for `Cc1ccc2c(CC(=O)OCc3nc(N)nc(Nc4ccccc4C)n3)coc2c1`?
VP16 counter: -13.4%; RORg inh: -21.5%; TDP1 block: 10.8%; DT40 TDP1 CPT: -4.5%; TDP1 cell noCPT: -28.2%

How did O=c1c2cnn(-c3ccccc3)c2nc(-c2cccs2)n1-c1ccc(Br)cc1 do in these assays?
VP16 counter: 0.9%; RORg inh: 28.3%; TDP1 block: -6.2%; DT40 TDP1 CPT: inconclusive; TDP1 cell noCPT: 0.581µM*

How did CCOc1ccc(-n2c(Cc3ccccc3)nnc2SCc2nc(-c3ccccc3C)no2)cc1 do in these assays?
TDP1 block: 1.2%; DT40 TDP1 CPT: inconclusive; TDP1 cell noCPT: inconclusive

How did COc1cc(C(=O)Nc2cccc(NC(=O)c3cccs3)c2)cc(OC)c1OC do in these assays?
VP16 counter: -4.1%; RORg inh: inconclusive; DT40 TDP1 CPT: 20.6µM*; TDP1 cell noCPT: 20.6µM*

What do the screens show for `COc1ccc(C)cc1NC(=O)C(Sc1nnc(-c2cccs2)o1)c1ccccc1` (stereo not given)?
VP16 counter: 0.1%; RORg inh: inconclusive; TDP1 block: 5.8%; DT40 TDP1 CPT: -2.2%; TDP1 cell noCPT: -7.4%

How did O=S(=O)(NCCCCCNS(=O)(=O)c1ccc(F)cc1)c1ccc(F)cc1 do in these assays?
VP16 counter: 0.2%; RORg inh: 28.3%; TDP1 block: 2.4%; DT40 TDP1 CPT: 11.2µM*; TDP1 cell noCPT: 12.6µM*

How did O=C(NC1CCC(C(=O)O)CC1)OCc1ccccc1 (stereo not given) do in these assays?
VP16 counter: 6.2%; RORg inh: inconclusive; TDP1 block: 2.0%; DT40 TDP1 CPT: 3.5%; TDP1 cell noCPT: -7.1%

Results for COc1cccc(Cn2cnc(-c3ccccc3OC)c2-c2ccco2)c1 ?
DT40 TDP1 CPT: 18.4µM*; TDP1 cell noCPT: 18.4µM*

Results for Cc1cc(C(=O)OCC(=O)N2CC(=O)Nc3ccccc32)no1 ?
VP16 counter: 0.1%; RORg inh: -18.5%; TDP1 block: -2.1%; DT40 TDP1 CPT: -15.5%; TDP1 cell noCPT: -11.0%

Results for CCOC(=O)c1sc(=NC(=O)c2cccs2)n(C)c1C ?
VP16 counter: 35.4%; RORg inh: inconclusive; TDP1 block: -1.2%; DT40 TDP1 CPT: 0.5%; TDP1 cell noCPT: -15.6%

What do the screens show for `FC(F)(F)c1ccc(Cl)c(NC(=S)NC2CC2)c1`?
VP16 counter: 17.8µM*; RORg inh: 15.8µM*; TDP1 block: 5.4%; DT40 TDP1 CPT: 10.6%; TDP1 cell noCPT: -2.8%

Results for CC1(C(=O)O)CCCN1C(=O)c1ccc(Cl)cc1Cl (stereo not given) ?
DT40 TDP1 CPT: inconclusive; TDP1 cell noCPT: 3.8%

How did Nn1c(SCC(=O)NC2CCCc3ccccc32)nnc1-c1cccs1 (stereo not given) do in these assays?
VP16 counter: -1.1%; RORg inh: 11.3%; TDP1 block: 1.0%; DT40 TDP1 CPT: 3.6%; TDP1 cell noCPT: inconclusive

What do the screens show for `Cc1ccc(NC(=O)Cn2c(O)c(N=NC(=O)c3cc([N+](=O)[O-])ccc3O)c3ccccc32)cc1`?
VP16 counter: 4.5%; RORg inh: 1.9%

How did O=C(Nc1ccc(Cl)cc1)N1CCC(CN2CCCCCC2)CC1 do in these assays?
TDP1 block: -3.8%; DT40 TDP1 CPT: inconclusive; TDP1 cell noCPT: 23.1µM*

Results for O=C1NC[C@@H](CCCCN2C[C@H](Cc3ccccc3)N(CC3CCCCC3)C(=O)C2=O)N(CC2CCCCC2)C1=O ?
DT40 TDP1 CPT: -15.2%; TDP1 cell noCPT: -20.3%

How did CC1=C(NCCc2ccccc2)CCC1=O do in these assays?
VP16 counter: 12.8%; RORg inh: 2.1%; TDP1 block: 7.7%; DT40 TDP1 CPT: 20.6µM*; TDP1 cell noCPT: 20.6µM*

How did [O-][n+]1c2cc(C(F)(F)F)ccc2c2n1CCN=C2c1ccc(Cl)cc1 do in these assays?
TDP1 block: 6.7%; DT40 TDP1 CPT: -18.2%; TDP1 cell noCPT: inconclusive

What do the screens show for `CCCNC(=O)N1CCN(S(=O)(=O)c2ccc(C)cc2)CC1`?
VP16 counter: -5.1%; RORg inh: 24.6%; TDP1 block: 7.1%; DT40 TDP1 CPT: -19.5%; TDP1 cell noCPT: -1.1%

How did CC(=O)Nc1ccc2nc(-c3ccccn3)[nH]c2c1 do in these assays?
VP16 counter: -23.8%; RORg inh: 10µM*; TDP1 block: 0.0%; DT40 TDP1 CPT: -23.4%; TDP1 cell noCPT: 0.9%
